The target in assay [1] is Lysosomal acid glucosylceramidase (Homo sapiens) (UniProt P04062). Kind of assay: Glucocerebrosidase-p2 (AID 348; in the data active = potency below about 10 µM; note: potency is the fitted concentration of half-maximal effect). The conditions noted are these: purified GBA, blue fluorogenic substrate, 40 min. The method in brief:
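Normal human glucocerebrosidase (0.2 nM) with blue fluorogenic substrate (80 uM final) in citrate/phosphate pH 5.9 with 10mM sodium taurocholate, 0.01% tween-20; 40 min RT, NaOH/glycine stop; fluorescence Ex 365/Em 440; AC50 from a titration from 0.6 nM upwards.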

Assay [2] can be described thus: AP1 Signaling Pathway (AID 357).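 Note: ME-180 reporter cells stimulated with EGF at its EC50 level; % is set by controls: 0 for no effect and ±100 for the full control effect.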 The conditions noted are these: ME-180 AP-1-bla reporter, EGF-induced, beta-lactamase ratio, 5 h; at 7.69 µM (top of the series) unless noted. The method in brief:
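Cells are seeded overnight, exposed to compound titrations and an EC50 level of EGF for 5 hours at 37 °C, then loaded with CCF4 dye for 2.5 hours. Beta-lactamase activity under the AP-1 element is read as a blue/green ratio.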

Assay [3] is described as follows: NFAT Signaling Pathway (AID 444).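 Note: carbachol stimulus at about its EC50 of 1 µM final; % is set by controls: 0 for no effect and ±100 for the full control effect.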 The following applies: Jurkat NFAT-bla M1, carbachol, beta-lactamase ratio, 5 h; at 7.69 µM (top of the series) unless noted. The method in brief: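 Jurkat cells with NFAT-driven β-lactamase reporter and co-expressed M1 receptor, stimulated with carbachol (final 1 uM, ~EC50), compound titration, 5 h at 37 °C. CCF4 loaded 1 h at RT; 460/530 nm ratio gave %activity and AC50.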

Assay [4] in a line: Stat Signaling Pathway (AID 446).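 Note: ME-180 cervical cancer cells given 40 pM IL-6 alongside compound; SIE-controlled beta-lactamase reporter measured as 460/530 nm FRET emission ratio; % is set by controls: 0 for no effect and ±100 for the full control effect.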 The following applies: ME-180 (cervical carcinoma) SIE beta-lactamase reporter, IL-6 stimulated, 5 h; at 7.69 µM (top of the series) unless noted. The gist of the method: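 Normalization used AC90 stimulation (300 pM IL-6) and AC90 inhibition (125 nM pan-JAK inhibitor at 40 pM IL-6). The underlying signal is SIE-driven beta-lactamase in ME-180 cells after 5 h IL-6 exposure with compound.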

The target in assay [5] is Glucocorticoid receptor (Homo sapiens) (UniProt P04150). Kind of assay: GR-EFC Redistribution (AID 451; calls by dose curve; note: potency is the fitted concentration of half-maximal effect). The conditions noted are these: CHO-K1 GR-EFC translocation, beta-gal luminescence, 2 h. The method in brief:
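CHO-K1 cells expressing nuclear EA and GR-ED fragments of b-gal; compounds titrated up to 46 uM final, 2 h at 37 C. GR nuclear translocation read as complemented b-gal luminescence after 1 h RT detection.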

Assay [6] has as its target Mitogen-activated protein kinase 10 (Mus musculus) (UniProt Q61831). Kind of assay: JNK3 AlphaScreen Assay (AID 530).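 Note: kinase came from lysate of stimulated human HepG2 cells; signal reports phosphorylation of biotinylated GST-cJun 1-79 at Ser73 with 10 µM ATP; % is set by controls: 0 for no effect and ±100 for the full control effect.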 The conditions noted are these: JNK3 lysate, c-Jun phosphorylation; series mostly up to 57.1 µM. The gist of the method: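 HepG2 lysate (IL-1b/TNFa pre-activated) + biotin-GST-cJun 1-79 + anti-pSer73 cJun; cpd titration, 15 min RT; ATP 10 uM start; Tris pH 7.6, MgCl2, DTT, vanadate; beads in EDTA buffer; AlphaScreen.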
(In general: Bead proximity is the source of the signal in Alpha formats.)

Assay [7] has as its target 3',5'-cyclic-AMP phosphodiesterase 4B (Homo sapiens) (UniProt Q07343). Kind of assay: qHTS Assay for Inhibitors of PDE-IV (AID 607; active = well fitted activation curve with a large enough effect in the main read-out, with a control signal flat, not every such curve was filed as active; note: % of control where 0% means no effect). The following applies: HEK293 ACTOne CNG channel cells, membrane potential fluorescence; series mostly up to 22.9 µM. The method in brief:
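HEK293 ACTOne cells with CNG channel (1000/well), endogenous PDE4; membrane potential dye, compounds up to 22.9 uM final. Fluorescence Ex 535/Em 590; RO 20-1724 (100 uM final) as reference.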
(In qHTS, concentration-response curves come from the screen itself.)

The target of assay [8] is Cytochrome P450 3A4 (Homo sapiens) (UniProt P08684). As to the kind of experiment: qHTS Assay for Inhibitors and Substrates of Cytochrome P450 3A4 (AID 884; active = well fitted curve in the direction sought with a large enough effect; an effect the other way counts as inactive or inconclusive; note: % is set by controls: 0 for no effect and ±100 for the full control effect; nearly all actives have a fitted effect of over 50% in size). The following applies: recombinant CYP3A4, Luciferin-PPXE luminescence; series mostly up to 57.1 µM. The gist of the method: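 Luminescent readout of luciferin produced by CYP3A4 (20 nM) dealkylation of Luciferin-PPXE, 25 uM (its KM). NADPH-driven reaction ran 60 min at RT after 10 min compound preincubation; data scaled to 57 uM ketoconazole as 100% inhibition.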
Sequence of Cytochrome P450 3A4 (Homo sapiens) (P08684 whole entry, looked up): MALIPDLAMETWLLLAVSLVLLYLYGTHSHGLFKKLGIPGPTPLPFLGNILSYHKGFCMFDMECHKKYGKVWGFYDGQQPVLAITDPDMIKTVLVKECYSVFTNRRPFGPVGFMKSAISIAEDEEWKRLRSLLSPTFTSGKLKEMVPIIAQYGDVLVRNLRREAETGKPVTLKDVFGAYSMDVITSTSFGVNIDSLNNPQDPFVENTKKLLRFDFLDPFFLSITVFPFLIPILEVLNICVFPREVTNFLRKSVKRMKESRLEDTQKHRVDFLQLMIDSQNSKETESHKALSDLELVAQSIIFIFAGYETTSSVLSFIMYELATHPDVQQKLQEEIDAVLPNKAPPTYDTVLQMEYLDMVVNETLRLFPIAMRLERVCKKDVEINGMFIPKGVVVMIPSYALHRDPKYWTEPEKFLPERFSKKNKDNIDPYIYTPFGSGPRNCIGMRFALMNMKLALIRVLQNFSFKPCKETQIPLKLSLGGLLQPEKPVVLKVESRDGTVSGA

For assay [9] the target is unchanged. As to the kind of experiment: qHTS Assay for Activators of Cytochrome P450 3A4 (AID 885; active = well fitted curve in the direction sought with a large enough effect; an effect the other way counts as inactive or inconclusive; note: nearly all actives have a fitted effect of over 65% in size; note: potency is the fitted concentration of half-maximal effect). The conditions noted are these: recombinant CYP3A4, Luciferin-PPXE luminescence, 60 min; series mostly up to 57.1 µM. The gist of the method: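 Human CYP3A4 dealkylates Luciferin-PPXE to luciferin, which luciferase detection converts to light. Substrate was at its KM (25uM), buffer 200mM KPO4, reaction 60 min at RT.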

Assay [10] is described as follows: Primary qHTS for small molecule stabilizers of the endoplasmic reticulum resident proteome: Secreted ER Calcium Modulated Protein (SERCaMP) assay (AID 1508630; active = well fitted curve in the direction sought with a large enough effect; an effect the other way counts as inactive or inconclusive; note: % is set by controls: 0 for no effect and ±100 for the full control effect). The conditions noted are these: SH-SY5Y GLuc-SERCaMP (Gaussia luciferase released on ER calcium loss) secretion, thapsigargin, luminescence; series mostly up to 38.4 µM. The gist of the method:
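The SH-SY5Y reporter protocol was run at 3 concentrations up to 38.3 uM (primary) or 11 concentrations (follow-up): 16 h compound, 100 nM thapsigargin for 4 h, then extracellular luciferase luminescence.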

Assay [11] concerns the target Glucocorticoid receptor (Homo sapiens) (UniProt P04150). As to the kind of experiment: GR-GFP Redistribution (AID 450;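 active = compounds whose dose series gives a full or clear partial fitted curve of increased nuclear translocation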; note: potency is the fitted concentration of half-maximal effect). The following applies: U2OS GR-GFP nuclear translocation, laser cytometry, 2 h.
Assay [12] concerns the target Ubiquitin carboxyl-terminal hydrolase 1 (Homo sapiens) (UniProt O94782). As to the kind of experiment: Inhibitors of USP1/UAF1: Pilot qHTS (AID 504865; active = well fitted curve in the direction sought with a large enough effect; an effect the other way counts as inactive or inconclusive;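 note: rhodamine fluorescence freed from ubiquitin-rhodamine substrate followed over time; top concentration of the series differs between compounds; % is set by controls: 0 for no effect and ±100 for the full control effect; nearly all actives have a fitted effect of over 35% in size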). The conditions noted are these: purified USP1/UAF1, Ub-rhodamine cleavage fluorescence; series mostly up to 54.9 µM. The gist of the method: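 USP1/UAF1 complex at 1 nM preincubated 15 min at room temperature with compound, then Ub-Rho substrate added at 150 nM final. Fluorescence (480/540 nm) read kinetically in 50 mM HEPES pH 7.8, 0.5 mM EDTA, 1 mM TCEP, 0.1 mg/ml BSA, 0.01% Tween-20.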

In assay [13] the target is Cytochrome P450 2C19 (Homo sapiens) (UniProt P33261). As to the kind of experiment: qHTS Assay for Inhibitors and Substrates of Cytochrome P450 2C19 (AID 899; active = well fitted curve in the direction sought with a large enough effect; an effect the other way counts as inactive or inconclusive; note: % is set by controls: 0 for no effect and ±100 for the full control effect; nearly all actives have a fitted effect of over 60% in size). The following applies: recombinant CYP2C19, luciferin-H EGE luminescence; series mostly up to 57.1 µM. The gist of the method: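 5 nM human CYP2C19 with 10uM Luciferin-H EGE (at KM) in 50mM KPO4, compound preincubated 10 min at 37C, then NADPH regeneration for 60 min at 37C. Luciferin read by luminescence after detection reagent; normalized to 57uM ketoconazole as full inhibition.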
Sequence of Cytochrome P450 2C19 (Homo sapiens) (P33261 whole entry, looked up): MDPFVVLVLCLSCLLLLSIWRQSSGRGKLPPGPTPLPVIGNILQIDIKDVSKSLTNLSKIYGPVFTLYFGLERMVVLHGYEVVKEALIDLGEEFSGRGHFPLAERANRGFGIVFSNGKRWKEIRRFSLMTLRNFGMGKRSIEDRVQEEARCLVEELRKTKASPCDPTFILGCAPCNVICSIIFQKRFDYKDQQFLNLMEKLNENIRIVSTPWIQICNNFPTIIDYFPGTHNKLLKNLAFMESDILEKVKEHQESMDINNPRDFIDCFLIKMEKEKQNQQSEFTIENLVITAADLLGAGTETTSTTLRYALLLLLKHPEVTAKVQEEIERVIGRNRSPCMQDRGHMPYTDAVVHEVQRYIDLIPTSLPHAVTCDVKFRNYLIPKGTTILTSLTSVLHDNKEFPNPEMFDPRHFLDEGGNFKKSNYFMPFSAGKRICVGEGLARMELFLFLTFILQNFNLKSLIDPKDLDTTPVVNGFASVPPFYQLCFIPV

Consider 8 compounds from PubChem BioAssay (NCATS).

A number with no mark means an inactive call. Records with an inconclusive call do not appear. Activity calls are given as the source filed them. Unless noted, calls come from the whole dose curve; as a rule, active = well fitted curve in either direction with a large enough effect (not every such curve was filed as active); inconclusive = small, poorly fitted or top-dose-only effect, or another doubt; inactive = flat fitted curve, though single readings scatter.

Sequence of Glucocorticoid receptor (Homo sapiens) (P04150 whole entry, looked up, the tested form may be a part): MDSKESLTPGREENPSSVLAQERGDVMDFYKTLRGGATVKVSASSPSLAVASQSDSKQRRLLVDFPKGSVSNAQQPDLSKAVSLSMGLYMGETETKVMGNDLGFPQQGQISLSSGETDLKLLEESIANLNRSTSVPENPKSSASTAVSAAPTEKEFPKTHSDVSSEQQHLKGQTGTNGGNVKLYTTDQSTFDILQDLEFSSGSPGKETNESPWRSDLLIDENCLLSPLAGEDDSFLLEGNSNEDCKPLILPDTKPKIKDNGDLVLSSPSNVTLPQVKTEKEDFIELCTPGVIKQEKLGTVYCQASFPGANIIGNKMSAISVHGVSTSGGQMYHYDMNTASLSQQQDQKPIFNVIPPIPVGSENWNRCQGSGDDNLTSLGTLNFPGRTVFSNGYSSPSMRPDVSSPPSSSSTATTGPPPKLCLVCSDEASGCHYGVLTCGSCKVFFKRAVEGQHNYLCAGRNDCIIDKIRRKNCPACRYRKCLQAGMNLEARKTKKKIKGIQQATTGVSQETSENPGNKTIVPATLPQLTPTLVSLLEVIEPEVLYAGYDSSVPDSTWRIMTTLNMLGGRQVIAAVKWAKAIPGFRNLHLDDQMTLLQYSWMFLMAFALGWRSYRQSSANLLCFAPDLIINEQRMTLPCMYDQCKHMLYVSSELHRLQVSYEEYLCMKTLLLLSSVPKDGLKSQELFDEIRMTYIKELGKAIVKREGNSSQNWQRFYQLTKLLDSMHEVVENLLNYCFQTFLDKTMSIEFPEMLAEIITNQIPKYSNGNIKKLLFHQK
Sequence of Lysosomal acid glucosylceramidase (Homo sapiens) (P04062 whole entry, looked up): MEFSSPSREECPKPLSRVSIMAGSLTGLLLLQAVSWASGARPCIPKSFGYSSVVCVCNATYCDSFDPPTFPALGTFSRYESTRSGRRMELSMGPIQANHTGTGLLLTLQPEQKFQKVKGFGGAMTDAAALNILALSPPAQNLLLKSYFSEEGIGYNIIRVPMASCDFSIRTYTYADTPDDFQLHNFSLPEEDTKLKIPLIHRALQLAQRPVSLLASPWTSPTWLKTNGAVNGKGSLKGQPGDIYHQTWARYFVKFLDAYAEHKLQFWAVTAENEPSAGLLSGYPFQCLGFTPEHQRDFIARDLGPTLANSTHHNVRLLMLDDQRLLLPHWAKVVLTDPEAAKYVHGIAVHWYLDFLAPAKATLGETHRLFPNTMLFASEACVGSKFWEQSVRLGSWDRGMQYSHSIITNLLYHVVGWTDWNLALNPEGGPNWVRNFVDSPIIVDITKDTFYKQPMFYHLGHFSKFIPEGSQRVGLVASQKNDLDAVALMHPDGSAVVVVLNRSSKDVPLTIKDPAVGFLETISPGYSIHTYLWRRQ
Sequence of 3',5'-cyclic-AMP phosphodiesterase 4B (Homo sapiens) (Q07343 whole entry, looked up): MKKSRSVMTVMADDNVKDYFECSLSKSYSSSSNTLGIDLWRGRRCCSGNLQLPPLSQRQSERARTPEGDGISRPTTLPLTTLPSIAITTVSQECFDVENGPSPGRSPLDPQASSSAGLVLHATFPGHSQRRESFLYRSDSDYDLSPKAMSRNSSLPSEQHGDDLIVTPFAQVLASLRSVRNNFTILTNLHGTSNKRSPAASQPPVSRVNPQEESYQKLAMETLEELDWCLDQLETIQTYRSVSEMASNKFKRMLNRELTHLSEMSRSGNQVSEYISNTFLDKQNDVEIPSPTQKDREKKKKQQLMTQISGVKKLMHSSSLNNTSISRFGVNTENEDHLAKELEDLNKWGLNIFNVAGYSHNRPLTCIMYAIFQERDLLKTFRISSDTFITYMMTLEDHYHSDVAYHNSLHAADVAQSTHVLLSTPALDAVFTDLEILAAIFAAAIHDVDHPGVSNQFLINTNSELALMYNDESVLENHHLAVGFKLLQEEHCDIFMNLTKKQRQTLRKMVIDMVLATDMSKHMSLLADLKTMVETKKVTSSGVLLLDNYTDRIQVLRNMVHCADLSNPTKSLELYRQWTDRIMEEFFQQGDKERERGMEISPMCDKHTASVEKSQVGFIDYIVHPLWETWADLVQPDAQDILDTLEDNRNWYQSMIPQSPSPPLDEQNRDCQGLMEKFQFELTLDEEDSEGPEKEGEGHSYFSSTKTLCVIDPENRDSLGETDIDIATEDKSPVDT
Sequence of Ubiquitin carboxyl-terminal hydrolase 1 (Homo sapiens) (O94782 whole entry, looked up): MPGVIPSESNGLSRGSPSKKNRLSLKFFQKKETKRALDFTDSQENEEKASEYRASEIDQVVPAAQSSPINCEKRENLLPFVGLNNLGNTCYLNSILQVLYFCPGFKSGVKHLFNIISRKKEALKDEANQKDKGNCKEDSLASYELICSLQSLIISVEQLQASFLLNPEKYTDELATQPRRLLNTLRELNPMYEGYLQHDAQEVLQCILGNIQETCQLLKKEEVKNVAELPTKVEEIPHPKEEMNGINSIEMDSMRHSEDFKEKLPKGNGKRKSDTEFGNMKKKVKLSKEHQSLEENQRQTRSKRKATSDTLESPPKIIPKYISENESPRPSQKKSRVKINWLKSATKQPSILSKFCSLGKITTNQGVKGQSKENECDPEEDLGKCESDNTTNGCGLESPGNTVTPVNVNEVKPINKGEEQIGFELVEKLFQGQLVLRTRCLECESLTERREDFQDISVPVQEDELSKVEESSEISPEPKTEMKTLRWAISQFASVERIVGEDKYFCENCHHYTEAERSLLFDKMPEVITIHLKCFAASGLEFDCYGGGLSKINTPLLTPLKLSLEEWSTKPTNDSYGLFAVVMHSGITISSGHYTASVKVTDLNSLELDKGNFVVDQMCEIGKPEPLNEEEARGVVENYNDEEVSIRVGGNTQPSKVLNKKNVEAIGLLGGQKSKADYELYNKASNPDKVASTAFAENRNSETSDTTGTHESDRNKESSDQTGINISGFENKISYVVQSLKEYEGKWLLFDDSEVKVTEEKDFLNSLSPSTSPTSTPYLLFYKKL

Take `O=C(c1ccco1)N1CCC2(CC1)CN(c1ncccn1)C2`: the results for the Potency in [1], in [5] and in assay [9] were greater than 11.4 µM, greater than 46 µM and 15.8 µM (active), respectively. The results for the activity change, negative = inhibition in [2] and in assay [3] were -3.83% and 0.563%, respectively. Moreover, the activity, negative = inhibition in assay [4] is 2.05%. The Potency result in assay [6], in assay [7] and in assay [8] was “inactive” each time. Besides, the outcome in [10] was inactive.
Take `Cc1noc(C)c1C(=O)N1CCC2(CCCN(c3ccccn3)C2)CC1`: the Potency in [1] was greater than 11.4 µM; in assay [5], greater than 46 µM. For the same compound, the activity change, negative = inhibition in assay [2] was -4.45%; in assay [3] it was -10.8%. Also, the activity, negative = inhibition in assay [4] was -8.83%. In addition, the Potency result in assay [6], in assay [7] and in [9] was “inactive” throughout. In addition, the result in [10] was inactive.
For `O=C(c1ccco1)N1CCC2(CCCN(c3ncccn3)C2)CC1`, the Potency is greater than 11.4 µM in assay [1] and greater than 46 µM in assay [5]. Besides, the activity change, negative = inhibition was 3.88% in [2] and -1.96% in [3]. Moreover, in assay [4], the activity, negative = inhibition was -7%. Also, the Potency entry in [6] and in [7] was “inactive” in each case. Besides, the result in [10] was inactive.
For the compound `O=C(c1ccncc1)N1CCC2(CCCN(c3ccc(-c4ccccc4)cc3)C2)CC1`, the Potency is greater than 11.4 µM in [1] and greater than 46 µM in assay [5]. The activity change, negative = inhibition in assay [2] is -6.85%; in assay [3], 14.6%. The activity, negative = inhibition in assay [4] was -6.26%. In addition, the Potency result in [6] and in assay [7] was “inactive” throughout. For the same compound, the result in assay [10] was inactive.
Take `COc1ccc(-c2nc3cnc(N4CCOCC4)nc3n(Cc3cccc(OC)c3)c2=O)cc1`: the Potency is greater than 11.4 µM in assay [1], greater than 9.22 µM in assay [11] and greater than 46 µM in assay [5]. The results for the activity change, negative = inhibition in assay [2] and in assay [3] were 18.4% and 18.6%, respectively. The Potency entry in [6], in [7] and in assay [12] was “inactive” throughout. In assay [10], the outcome was inactive.
With `COC(=O)N1CCC[C@@]2(CCN(Cc3nccs3)C2)C1`, the Potency in assay [1] is greater than 11.4 µM; in [5], greater than 46 µM. Further, the results for the activity change, negative = inhibition in assay [2] and in assay [3] were 1.72% and 14.9%, respectively. Moreover, in assay [4], the activity, negative = inhibition was -4.13%. The Potency entry in [6] and in assay [7] was “inactive” each time. Moreover, the result in assay [10] was inactive.
Take `N#Cc1cccc(NC(=O)N2CCC3(CC2)CCN(C(=O)c2cnccn2)CC3)c1`: the Potency in [1] was greater than 11.4 µM; in assay [5] it was greater than 46 µM. Further, the activity change, negative = inhibition was -8.55% in assay [2] and -3% in [3]. The activity, negative = inhibition in assay [4] is 2.13%. The Potency entry in assay [6] and in assay [7] was “inactive” in each case. Also, the result in assay [10] was inactive.
Take `O=C(Nc1cccc(F)c1)N1CC2(CCN(C(=O)c3ccncc3)CC2)C1`: the values for the Potency in [1] and in assay [5] were greater than 11.4 µM and greater than 46 µM, respectively. In addition, the figures for the activity change, negative = inhibition in assay [2] and in assay [3] were -11.4% and 9.26%, respectively. In addition, the activity, negative = inhibition in assay [4] is 1.8%. Also, the Potency result in [6], in assay [7] and in assay [13] was “inactive” throughout. In [10], the result was inactive.
